High-throughput results as filed in PubChem BioAssay.
Sampled rows, rich in hits. Any-hit rate of the full collection: about 2.1%.
APP 5UTR inh = APP translation inhibition; SH-SY5Y APP 5'UTR-luciferase reporter, luminescence; inhibition, % at 2 µM; 190,000 compounds, 0.82% hits; AID 1285;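 active = inhibition above a set limit, derived from the sample mean plus 3 SD, cut at about 45% in these data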
BaF3 tox = reduces parental Ba/F3 cell viability, JAK2V617F counter-screen | inhibition, % at 5.6 µM | CellTiter-Glo ATP luminescence | 220,000 compounds, 1.1% hits | AID 1486;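 active = inhibition above a per-campaign cutoff, the mean inhibition of all tested compounds plus 3 SD, cut at about 27% in these data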;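 also: 0% = DMSO wells and 100% = JAK Inhibitor I control wells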
aSyn 5UTR inh = MLPCN primary screen, SNCA 5' untranslated region; alpha-synuclein 5'UTR reporter, inhibitor activity; inhibition, % (tested at 7.5 µM); 300,000 compounds, 0.82% hits; in the data active = inhibition above about 60%;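 also: H4 neuroglioblastoma cells stably carrying SNCA 5'UTR luciferase fusion; 0% = DMSO wells and 100% = positive control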
KLF5 inh = suppresses KLF5 promoter-driven expression; DLD-1 KLF5 promoter-luciferase reporter, luminescence; inhibition, % at 5 µM; 290,000 compounds, 0.23% hits;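 active = inhibition above a per-plate limit of that plate's mean compound inhibition plus 3 SD, cut at about 60% in these data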;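 also: 0% = DMSO wells and 100% = LY294002 at 200 µM; higher means less KLF5 promoter-driven luciferase light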
IEC-6 tox = kills IEC-6 intestinal cells in KLF5 counter-screen; IEC-6 cytotoxicity, luminescence viability; inhibition, % at 5 µM; 290,000 compounds, 0.78% hits; AID 1825; in the data active = inhibition above about 22%;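 also: 0% = plate median of test compound wells and 100% = cytotoxic reference compound wells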
Ba/F3 V617F tox = lowers viability of Ba/F3 cells expressing EpoR and JAK2V617F; 220,000 compounds, 1.1% hits; inhibition, % at 5.6 µM; ATP luminescence;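 active = inhibition above the campaign mean plus 3 SD over all tested compounds, cut at about 24% in these data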;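 also: cytokine-independent growth of Ba/F3 cells driven by EpoR plus mutant JAK2; 0% = DMSO-treated cells and 100% = JAK inhibitor I control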
Active calls of the source: *.

How did COc1ccc(C)cc1N=Nc1ccc(O)c2ncccc12 do in these assays?
APP 5UTR inh: 68*; BaF3 tox: 1; aSyn 5UTR inh: 68*; KLF5 inh: 6; IEC-6 tox: 0; Ba/F3 V617F tox: 0

Results for CCOc1ccc2nc(NC(=O)c3ccccn3)sc2c1 ?
BaF3 tox: 3; aSyn 5UTR inh: 80*; KLF5 inh: -34; IEC-6 tox: 13; Ba/F3 V617F tox: 5

How did CN1CCN(c2ccccc2NC(=O)c2ccccc2F)CC1 do in these assays?
BaF3 tox: 1; aSyn 5UTR inh: -10; KLF5 inh: -8; IEC-6 tox: -6; Ba/F3 V617F tox: -3

What do the screens show for `O=C(CN1C(=O)c2ccccc2S1(=O)=O)c1ccccc1F`?
aSyn 5UTR inh: 82*; KLF5 inh: 8; IEC-6 tox: 2

What do the screens show for `c1ccc2c(c1)cnc1ccccc12`?
BaF3 tox: 6; aSyn 5UTR inh: -22; KLF5 inh: -21; IEC-6 tox: 2; Ba/F3 V617F tox: -3

What do the screens show for `COc1cccc(NC(=O)[C@@H]2CCC(=O)N2C2OC(=O)c3ccccc32)c1` (some centres undefined)?
aSyn 5UTR inh: -15; KLF5 inh: -13; IEC-6 tox: -2

How did COc1ccc(OC)c(NC(=O)CCN2CCN(c3ccccc3OC)CC2)c1 do in these assays?
aSyn 5UTR inh: 8; KLF5 inh: -22; IEC-6 tox: -3

How did O=C(CSc1nnc(COc2ccc(Cl)cc2)o1)N1c2ccccc2CCc2ccccc21 do in these assays?
APP 5UTR inh: 0; BaF3 tox: 46*; aSyn 5UTR inh: inconclusive; KLF5 inh: -20; IEC-6 tox: 12; Ba/F3 V617F tox: 25*

Results for CCN(C(=O)CC(C)C)c1nnc(Cn2nnc3ccccc32)s1 ?
APP 5UTR inh: 4; BaF3 tox: 11; aSyn 5UTR inh: 17; KLF5 inh: -17; IEC-6 tox: -4; Ba/F3 V617F tox: -3

How did CCOCCCn1c(=O)c2ccccc2n2c(=S)[nH]nc12 do in these assays?
aSyn 5UTR inh: -9; KLF5 inh: -17; IEC-6 tox: 5

How did COc1ccc(-n2c(O)c(/C=N/Nc3nc(C)cc(C)n3)c3ccccc3c2=O)cc1OC do in these assays?
APP 5UTR inh: 33; BaF3 tox: -3; aSyn 5UTR inh: 120*; KLF5 inh: 1; IEC-6 tox: -3; Ba/F3 V617F tox: -3

What do the screens show for `COc1ccc(-c2noc(CCCC(=O)NC3CCCC3)n2)cc1`?
aSyn 5UTR inh: 62*; KLF5 inh: -18; IEC-6 tox: 8

How did O=C(Nc1ccc(Br)cn1)c1cccc2c1-c1ccccc1C2=O do in these assays?
APP 5UTR inh: 23; BaF3 tox: 5; aSyn 5UTR inh: -11; KLF5 inh: -32; IEC-6 tox: -8; Ba/F3 V617F tox: -1

What do the screens show for `O=c1oc2ccccc2cc1-c1cn2ccccc2n1`?
APP 5UTR inh: -32; BaF3 tox: 13; aSyn 5UTR inh: 98*; KLF5 inh: -27; IEC-6 tox: 8; Ba/F3 V617F tox: 13

What do the screens show for `COc1ccccc1NC(=O)NCCN1CCN(c2cccc(Cl)c2)CC1`?
aSyn 5UTR inh: -5; KLF5 inh: -24; IEC-6 tox: -1

How did CCOc1ccccc1NC(=O)C1C2CCC(O2)C1C(=O)O (centres undefined) do in these assays?
aSyn 5UTR inh: -13; KLF5 inh: -6; IEC-6 tox: 1

How did CC1Sc2n(c3ccccc3[n+]2C)N=C1c1ccccc1 (centres undefined) do in these assays?
APP 5UTR inh: 19; BaF3 tox: 74*; aSyn 5UTR inh: -63; KLF5 inh: 5; IEC-6 tox: 21; Ba/F3 V617F tox: 99*

Results for COc1ccc(C(=O)Nc2ccc3c(c2)C(=O)c2ccccc2C3=O)cc1OC ?
APP 5UTR inh: -25; BaF3 tox: 6; aSyn 5UTR inh: -9; KLF5 inh: -47; IEC-6 tox: -4; Ba/F3 V617F tox: -2

How did CCc1ccc(N/C(N)=N/c2nc(CSc3ccccn3)cc(=O)[nH]2)cc1 do in these assays?
APP 5UTR inh: -4; BaF3 tox: 7; aSyn 5UTR inh: 12; KLF5 inh: 9; IEC-6 tox: 2; Ba/F3 V617F tox: 1

Results for Cc1ccc(NC(=O)C2CCN(C(=O)c3ccccc3C)CC2)nc1 ?
aSyn 5UTR inh: -14

What do the screens show for `O=[N+]([O-])c1ccc(C2(O)CN(c3ccccc3)C3=[N+]2CCS3)cc1` (centres undefined)?
APP 5UTR inh: -5; BaF3 tox: 5; aSyn 5UTR inh: -21; KLF5 inh: -8; IEC-6 tox: -1; Ba/F3 V617F tox: -1

What do the screens show for `CN(C)c1ccc(C(CNC(=O)c2ccc(-c3ccccc3)cc2)N2CCOCC2)cc1` (centres undefined)?
aSyn 5UTR inh: 0

What do the screens show for `O=C(Nc1ccc(-c2nc3ccccc3[nH]2)cc1)c1ccc2c(c1)OCO2`?
APP 5UTR inh: -45; BaF3 tox: 10; aSyn 5UTR inh: -102; KLF5 inh: -133; IEC-6 tox: 0; Ba/F3 V617F tox: -2

What do the screens show for `COc1ccccc1C(=O)NNC(=S)NC(=O)c1cc(OC)c(OC)c(OC)c1`?
APP 5UTR inh: 9; BaF3 tox: 7; aSyn 5UTR inh: 73*; KLF5 inh: -33; IEC-6 tox: 5; Ba/F3 V617F tox: 2

How did Cc1cc(SCC(=O)N/N=C/c2ccc(O)c(O)c2O)c(C)cc1Br do in these assays?
APP 5UTR inh: 6; BaF3 tox: -1; aSyn 5UTR inh: 68*; KLF5 inh: 27; IEC-6 tox: -5; Ba/F3 V617F tox: -4

Results for Cc1ccc(C)c(NC(=O)C(Sc2nnc(-c3cccs3)o2)c2ccccc2)c1 (centres undefined) ?
APP 5UTR inh: -8; BaF3 tox: 72*; KLF5 inh: -1; IEC-6 tox: 11; Ba/F3 V617F tox: 89*

Results for Cc1cccn2cc(-c3cc4ccccc4oc3=O)nc12 ?
APP 5UTR inh: -84; BaF3 tox: 90*; aSyn 5UTR inh: -45; KLF5 inh: -31; IEC-6 tox: 3; Ba/F3 V617F tox: -2

What do the screens show for `O=C1CC(=O)N(CCNc2ncc(C(F)(F)F)cc2Cl)C(=O)N1`?
APP 5UTR inh: -9; BaF3 tox: 1; aSyn 5UTR inh: 7; KLF5 inh: -11; IEC-6 tox: -2; Ba/F3 V617F tox: 0

How did O=C(C[n+]1cc(-c2ccc(F)cc2)n2c1CCC2)c1cccs1 do in these assays?
BaF3 tox: 29*; aSyn 5UTR inh: -144; KLF5 inh: -54; IEC-6 tox: -5; Ba/F3 V617F tox: 11

Results for COc1ccc(CCNC(=O)CSc2nnnn2-c2ccccc2)cc1 ?
APP 5UTR inh: 48*; BaF3 tox: -2; aSyn 5UTR inh: -15; KLF5 inh: -15; IEC-6 tox: -4; Ba/F3 V617F tox: -4

Results for Nc1ccc(-c2ncc(-c3ccccc3)o2)cc1 ?
aSyn 5UTR inh: 86*; KLF5 inh: 24; IEC-6 tox: 2

Results for COc1cccc(COC(=O)c2cc(=O)[nH]c3ccc(S(=O)(=O)N4CCOCC4)cc23)c1OC ?
aSyn 5UTR inh: 3
